Test [1] can be described thus: inhibitors of TNFa-induced NFkB p65 translocation, primary screen, imaging, HUVEC, MLSMR starter and 10KST1 sets (AID 438;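 active means inhibition above 20% together with a positive visual image hit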;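 further: compound added about 3h40 before a 20 min TNFalpha stimulation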;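 on inhibition: signal is the nuclear over cytoplasmic p65 intensity ratio per well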). To be noted: HUVEC TNFa-induced p65 nuclear translocation; cell count: measured here: nuclei count (cytotoxicity indicator), at 2.08 µM; inhibition: at 2 µM, stronger effect = higher value, 0% TNFa-plus-vehicle, 100% no-TNFa wells.
Test [2] is described as follows: reduction of polyQ htt aggregates in cells – imaging, exon1htt(103Q)mCFP cells, high-content imaging, primary screen (AID 483;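 active means visual image review flags a hit and inhibition of aggregation exceeds 20%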;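 further: compound exposure lasted 3 days before fixation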;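 on nuclei count: percent of the per-plate median nuclei count of sample wells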). To be noted: exon1htt(103Q)mCFP cell line, aggregate imaging, at 2 µM; inhibition of aggregation: stronger effect = higher value; nuclei count: measured here: cell count, toxicity.
The nature of test [3]: endothelial E-selectin expression blockers – imaging, HUVEC, immunofluorescence, MLSMR starter and 10KST1 sets, primary screen (AID 487;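 active means visually confirmed hit in the image check and inhibition above 20%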;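 on inhibition: signal is fraction of cell area covered by stained E-selectin grains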;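 on nuclei count: 100% = median nuclei count of all wells on the same plate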). The following applies: HUVEC TNFalpha-induced E-selectin immunofluorescence imaging, at 2 µM; inhibition: stronger effect = higher value; nuclei count: measured here: cell number, toxicity.
Test [4] deals with Voltage-gated potassium channel subunit beta-2 (Rattus norvegicus) (UniProt P62483). Description: inhibitors of rat Kvbeta2 reductase activity – biochemical, NADPH fluorescence, primary screen (AID 622;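 active means fluorescence slope higher than the sample average by over 3 SD, cut at about -0.22 in these data, passing the limit was not always enough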;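 further: slope of raw intensity against log time taken from 70 to 1610 s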). The following applies: recombinant KvBeta, 4-cyanobenzaldehyde reduction, at 10 µM, stronger effect = higher value.
Chain of Voltage-gated potassium channel subunit beta-2 (Rattus norvegicus) (P62483 whole entry, looked up): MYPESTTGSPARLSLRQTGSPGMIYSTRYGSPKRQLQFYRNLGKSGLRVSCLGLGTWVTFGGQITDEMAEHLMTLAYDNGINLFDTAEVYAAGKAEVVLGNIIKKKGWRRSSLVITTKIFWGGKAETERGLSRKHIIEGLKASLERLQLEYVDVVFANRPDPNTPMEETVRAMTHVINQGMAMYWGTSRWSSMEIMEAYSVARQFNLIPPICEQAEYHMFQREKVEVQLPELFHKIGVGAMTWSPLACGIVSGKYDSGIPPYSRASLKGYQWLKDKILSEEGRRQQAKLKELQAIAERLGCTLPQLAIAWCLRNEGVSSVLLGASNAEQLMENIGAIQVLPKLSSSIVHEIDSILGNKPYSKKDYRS
Test [5] has the same target. In words: enhancers of rat Kvbeta2 NADPH turnover – biochemical, NADPH fluorescence, primary screen (AID 623;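 active means NADPH fluorescence slope more negative than the mean of all samples by about 3 SD, 99.7% confidence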;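 further: fluorescence intensity change per second fitted from 20 to 320 s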). The following applies: Recombinant KvBeta, NADPH fluorescence decrease slope, 10 min; at 10 µM; stronger effect = lower value.
Test [6] concerns the target Alpha-2C adrenergic receptor (Homo sapiens) (UniProt P18825). In words: compounds altering alpha2C-coupled GIRK flux – cell-based, HEK293 alpha2C/GIRK1/2, thallium flux, primary screen (AID 624;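 active means fluorescence slope after compound addition differing from the mean of all screened samples at 99.7% confidence, in either direction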;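 further: slope of fluorescence ratio to pre-addition baseline per second over 15 to 24 s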). To be noted: thallium flux BTC fluorescence, at 10 µM, actives lie on both sides.
Test [7] is described as follows: blockers of RIG-like receptor reporter activation – cell-based, Sendai virus stimulus, luciferase, 10K MLSCN set, TLR/RLR signaling modifier project, primary screen (AID 602276;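 active means inhibition at or above 50% at 10 µM; inactive means inhibition below 50%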;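 further: firefly luciferase from ISG56 promoter only with Renilla not read in this screen; 0% = Sendai virus plus DMSO and 100% = medium plus DMSO without virus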). The following applies: HEK293 RL24 IRF3 luciferase reporter, at 10 µM, stronger effect = higher value. In general terms: A reporter such as luciferase makes a cellular process visible.
A short description of test [8]: TLR3 IRF3 reporter activation blockers – cell-based, poly I:C stimulus, luciferase, 10K MLSCN set, primary screen (AID 602277). The following applies: HEK293-TLR3 RL24 IRF3 luciferase reporter, at 10 µM, stronger effect = higher value.

Activity calls are given as the source filed them.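 How the source made its calls, unless noted: active means inhibition of the reporter signal at or above 50%; inactive means inhibition below 50%.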

Chain of Alpha-2C adrenergic receptor (Homo sapiens) (P18825 whole entry, looked up): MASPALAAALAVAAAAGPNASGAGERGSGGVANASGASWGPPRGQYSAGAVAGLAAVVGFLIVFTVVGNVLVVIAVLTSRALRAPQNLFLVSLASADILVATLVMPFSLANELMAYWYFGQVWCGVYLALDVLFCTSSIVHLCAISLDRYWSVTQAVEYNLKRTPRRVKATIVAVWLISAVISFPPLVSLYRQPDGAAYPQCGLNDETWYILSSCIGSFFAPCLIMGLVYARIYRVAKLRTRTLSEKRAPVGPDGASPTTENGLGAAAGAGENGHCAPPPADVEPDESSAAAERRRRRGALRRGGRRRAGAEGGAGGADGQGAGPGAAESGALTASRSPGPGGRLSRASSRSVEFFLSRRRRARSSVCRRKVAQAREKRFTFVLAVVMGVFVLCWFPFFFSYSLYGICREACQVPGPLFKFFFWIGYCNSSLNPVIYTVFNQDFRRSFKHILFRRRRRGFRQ

A word on the inhibition: it is the relative decrease from the control value, in per cent. On to `O=C1NC2=C(C(=O)CCC2)C(c2ccc3ncccc3c2)N1` (centres undefined), for which the cell count in test [1] stood at 513. For the same compound, the inhibition was 1.5% (inactive) in test [1], -13.9% (inactive) in test [3], 9.39% (inactive) in test [7] and 8.99% (inactive) in test [8]. For the same compound, the inhibition of aggregation in test [2] is 1.9% (inactive). For the same compound, the nuclei count came to 126% in test [2] and 116% in test [3]. Further, in test [4], the fluorescence slope is -0.541 (inactive). The NADPH fluorescence slope in test [5] is -5e-05 (inactive). Moreover, the slope in test [6] is 0.00696 (inactive).

On to `Cc1cc(C(=O)CSc2nnc(-c3ccco3)o2)c(C)n1CC1COc2ccccc2O1` (centres undefined), for which the cell count in test [1] is 393. The inhibition is 0% (inactive) in test [1], -115% (inactive) in test [3], 9.81% (inactive) in test [7] and 3.57% (inactive) in test [8]. Moreover, the inhibition of aggregation in test [2] is 15.2% (inactive). Besides, the values for the nuclei count in test [2] and in test [3] were 90.2% and 105%, respectively. Moreover, the fluorescence slope in test [4] is -0.516 (inactive). For the same compound, in test [5], the NADPH fluorescence slope was -2.2e-05 (inactive). In addition, in test [6], the slope is 0.00446 (inactive).

On to `Cc1nn(C)c(C)c1S(=O)(=O)N1CCCC(C(=O)N2CCN(c3ccc(Cl)cc3)CC2)C1` (centres undefined), for which the cell count in test [1] amounted to 288. Moreover, the inhibition was -3.9% (inactive) in test [1], -270% (inactive) in test [3], 11.1% (inactive) in test [7] and 11.6% (inactive) in test [8]. For the same compound, the inhibition of aggregation in test [2] is -45.6% (inactive). Moreover, the nuclei count in test [2] was found to be 94.8%; in test [3] it was 85.9%. In addition, the fluorescence slope in test [4] is -0.591 (inactive). In test [5], the NADPH fluorescence slope was -1.7e-05 (inactive). Also, the slope in test [6] was 0.00589 (inactive).

With `CCOCC(=O)Nc1sc2c(c1C(=O)OCC)CCCC2`, the cell count in test [1] came out at 300. Further, the inhibition in test [1] is -1.6% (inactive); in test [3], -39.3% (inactive); in test [7], 9.19% (inactive); in test [8], 14% (inactive). Moreover, the inhibition of aggregation in test [2] is 16.6% (inactive). The nuclei count in test [2] is 65.8%; in test [3] it was 116%. For the same compound, the fluorescence slope in test [4] was -0.347 (inactive). Also, the NADPH fluorescence slope in test [5] is -5.2e-05 (inactive). For the same compound, in test [6], the slope was 0.00551 (inactive).

On to `CCc1nnc(NC(=O)NCN2C(=O)C3C4C=CC(C4)C3C2=O)s1` (centres undefined), for which, in test [1], the cell count came to 303. Moreover, the inhibition in test [1] is 4.3% (inactive); in test [3] it was -28.4% (inactive); in test [7], 7.26% (inactive); in test [8], 12.4% (inactive). Further, the inhibition of aggregation in test [2] was 3.2% (inactive). For the same compound, the results for the nuclei count in test [2] and in test [3] were 92.9% and 96.4%, respectively. For the same compound, the fluorescence slope in test [4] is -0.458 (inactive). The NADPH fluorescence slope in test [5] was -0.000309 (inactive). In addition, the slope in test [6] is 0.00673 (inactive).

Turning to `O=C(Nc1ncc(Br)s1)C1CCCN1S(=O)(=O)c1cccc2cccnc12` (centres undefined), the cell count in test [1] stood at 674. In addition, the inhibition was 0.6% (inactive) in test [1], -12.1% (inactive) in test [3], 4.87% (inactive) in test [7] and 36.5% (inactive) in test [8]. The inhibition of aggregation in test [2] was 39.7% (inactive). The nuclei count worked out at 88.6% in test [2] and 105% in test [3]. In test [4], the fluorescence slope was -0.583 (inactive). The NADPH fluorescence slope in test [5] is -2.2e-05 (inactive). Further, the slope in test [6] is 0.00689 (inactive).

As for `CCc1nnc(NC(=O)C2CCCN2S(=O)(=O)c2ccc(C)cc2)s1` (centres undefined), in test [1], the cell count worked out at 445. Further, the inhibition in test [1] is -8.4% (inactive); in test [3], 25.4% (inactive); in test [7], 2.82% (inactive); in test [8], 15.9% (inactive). In addition, in test [2], the inhibition of aggregation is 24.1% (inactive). In addition, the nuclei count in test [2] came out at 60.3%; in test [3], 123%. The fluorescence slope in test [4] was -0.41 (inactive). Moreover, in test [5], the NADPH fluorescence slope is 1.6e-05 (inactive). Besides, the slope in test [6] was 0.00581 (inactive).

Turning to `COc1ccc(Cn2c(-c3ccco3)nc3oc4ccccc4c(=O)c3c2=O)cc1`, the cell count in test [1] came to 492. For the same compound, the inhibition in test [1] is -7.6% (inactive); in test [3], -22% (inactive); in test [7] it was -1.06% (inactive); in test [8], -24.4% (inactive). Moreover, the inhibition of aggregation in test [2] is -68.5% (inactive). Moreover, the nuclei count was 90.1% in test [2] and 115% in test [3]. For the same compound, the fluorescence slope in test [4] was -0.491 (inactive). For the same compound, the NADPH fluorescence slope in test [5] was -2.1e-05 (inactive). Also, the slope in test [6] was 0.00596 (inactive).

With `CCN(CC)CCCNC(=O)c1nn(-c2ccc(OC)cc2OC)c(=O)c2ccccc12`, the cell count in test [1] worked out at 352. Further, the inhibition is 5.3% (inactive) in test [1], -101% (inactive) in test [3], -10.6% (inactive) in test [7] and 7.12% (inactive) in test [8]. For the same compound, in test [2], the inhibition of aggregation was -6.3% (inactive). For the same compound, the results for the nuclei count in test [2] and in test [3] were 106% and 127%, respectively. Also, in test [4], the fluorescence slope was -0.597 (inactive). For the same compound, the NADPH fluorescence slope in test [5] was -3.1e-05 (inactive). Further, the slope in test [6] was 0.00476 (inactive).

Regarding `O=C(CSCc1cccs1)N1CCCC1`, the cell count in test [1] was 228. Further, the inhibition in test [1] was 3.9% (inactive); in test [3], 18.9% (inactive); in test [7], -30.1% (inactive); in test [8] it was -81.3% (inactive). In test [2], the inhibition of aggregation was -13.9% (inactive). The nuclei count came to 95% in test [2] and 87.8% in test [3]. Further, in test [4], the fluorescence slope is -0.528 (inactive). Besides, the NADPH fluorescence slope in test [5] is -1.2e-05 (inactive). In addition, the slope in test [6] is 0.00575 (inactive).

Consider `CCOCCCNC(=O)C1CCCN(S(=O)(=O)CC)C1` (centres undefined), for which, in test [1], the cell count is 630. Also, the inhibition is -36% (inactive) in test [1], -3.3% (inactive) in test [3], 15.1% (inactive) in test [7] and 12.2% (inactive) in test [8]. The inhibition of aggregation in test [2] is -6.6% (inactive). Besides, the nuclei count came out at 112% in test [2] and 95.1% in test [3]. Moreover, the fluorescence slope in test [4] was -0.408 (inactive). Also, the NADPH fluorescence slope in test [5] is -4e-05 (inactive). For the same compound, the slope in test [6] is 0.00421 (inactive).

As to `COc1ccc(NC(=O)CSc2c(C)nn(-c3nnc(C)c(=O)[nH]3)c2C)cc1`, in test [1], the cell count turned out to be 387. The inhibition in test [1] is -4.5% (inactive); in test [3], -170% (inactive); in test [7], 1.41% (inactive); in test [8], 3.06% (inactive). The inhibition of aggregation in test [2] is -12.6% (inactive). The nuclei count was found to be 107% in test [2] and 134% in test [3]. Also, in test [4], the fluorescence slope is -0.537 (inactive). Further, in test [5], the NADPH fluorescence slope was 2e-05 (inactive). Further, the slope in test [6] was 0.00687 (inactive).

On to `O=C(CNC1CCCCCC1)Nc1ccc(S(=O)(=O)NC2CC2)cc1`, for which, in test [1], the cell count is 727. In addition, the inhibition is -4.8% (inactive) in test [1], -51.5% (inactive) in test [3], 11.1% (inactive) in test [7] and 18.7% (inactive) in test [8]. For the same compound, the inhibition of aggregation in test [2] is 3.3% (inactive). Also, the nuclei count in test [2] turned out to be 104%; in test [3], 108%. Further, in test [4], the fluorescence slope is -0.49 (inactive). Further, the NADPH fluorescence slope in test [5] is -5.4e-05 (inactive). For the same compound, the slope in test [6] is 0.00449 (inactive).

For `CCC(C)(C(=O)NC1CCCCC1)N(Cc1ccco1)C(=O)c1cnccn1` (centres undefined), the cell count in test [1] is 471. Moreover, the inhibition in test [1] is 0.3% (inactive); in test [3], -23.4% (inactive); in test [7], 10.7% (inactive); in test [8], 27.6% (inactive). Besides, the inhibition of aggregation in test [2] was 16.1% (inactive). Moreover, the figures for the nuclei count in test [2] and in test [3] were 89.9% and 110%, respectively. Moreover, in test [4], the fluorescence slope was -0.376 (inactive). Further, in test [5], the NADPH fluorescence slope is -4.2e-05 (inactive). For the same compound, in test [6], the slope was 0.00684 (inactive).

The values are drawn from PubChem BioAssay.
